Measurements from PubChem BioAssay (NCI).
Compounds without any hit were thinned out: in the full panel of roughly 79,000, 15% have a hit. Active and inactive are the calls of the source. No stated cut-off is given here; in the data, active means growth inhibition above about 70%; inactive means the rest.

assay: NCI Yeast Anticancer Drug Screen. Data for the sgs1 mgt1 strain (AID 161);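 further: 0% = growth of cultures given vehicle only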; conditions: S. cerevisiae sgs1 mgt1 strain, at 50.0 µM, hits give high values
In short: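 Test agents were incubated with a DNA-repair-mutant yeast strain. Growth was then read and compared against vehicle-treated controls.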

SMILES	growth inhibition
O=c1[nH]n(Cc2ccccn2)c2ccc([N+](=O)[O-])cc12	-26.8% (inactive)
CCOC(=O)CCCCCCC(=O)OCC	5.05% (inactive)
O=C(O)CCC(=O)c1ccc2c3c1CCCC3CC2 (stereo unspecified)	48.5% (inactive)
CCc1ccc(OC(C)=O)cc1	-13.2% (inactive)
Cc1ccc(/C(O)=C/C(=O)C(=O)NN=C(c2ccccc2)c2ccccc2)cc1	26.8% (inactive)
CCCc1c(O)c(=O)c2c(OC)cc(OC)c3c4c(OC)cc(OC)c5c(=O)c(O)c(CCC)c(c1c23)c54	81.3% (active)
COc1ccc(C(O)Cc2ccccc2)cc1 (stereo unspecified)	5.6% (inactive)
O=C(CC12C3C4C1C1C2C3C41CC(=O)NO)NO (stereo unspecified)	-29.2% (inactive)
Cc1ccc(S(=O)(=O)C2=c3nc4ccccc4cc3=C3C(=O)c4ccccc4C(=O)C32)cc1 (stereo unspecified)	-20.8% (inactive)
Oc1ccc(Cl)cc1-c1cc(-c2ccccc2)nc(=S)[nH]1	-17.6% (inactive)
c1ccc(-c2cc(-c3cc(-c4ccccc4)n(-c4ccccc4)n3)nn2-c2ccccc2)cc1	-19.3% (inactive)
CC1=C(C(=O)Nc2ccccc2C)C(c2ccccc2)C(C(=O)Nc2ccccc2C)=C(C)N1	9.25% (inactive)
O=C(/C=C/c1ccccc1)NC(=S)Nc1ccc(F)c([N+](=O)[O-])c1	7.85% (inactive)
NCCSSCCCCSSCCN	-13.7% (inactive)
Cc1c(-c2nc(N)nc(C3CC3)c2C)nc(N)nc1C1CC1	-12.7% (inactive)
O=C1NC(N2CCCC(CO)C2)=N/C1=C\c1ccc(Cl)cc1 (stereo unspecified)	-18.9% (inactive)
